Results taken from PubChem BioAssay (NCI).
Compounds without any hit were thinned out: in the full panel of roughly 79,000, 15% have a hit. Activity calls are given as the source filed them. Rule as the data show it: active = growth inhibition above about 70%; inactive = the rest.

What was measured:
[1] = NCI Yeast Anticancer Drug Screen. Data for the rad52 strain (AID 147);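 also: 0% = growth of vehicle-treated control cultures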; conditions: S. cerevisiae rad52 mutant growth inhibition, active compounds read high
Procedure, shortened: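 Screen used a yeast mutant impaired in DNA repair. After compound exposure, growth was measured. Values reflect inhibition compared with vehicle-treated cells.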

[2] = NCI Yeast Anticancer Drug Screen. Data for the wt1 strain (AID 149);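 also: 0% = growth of vehicle-treated wt1 cultures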; conditions: S. cerevisiae wt1 strain (SPY 50644) growth inhibition, active compounds read high
Procedure, shortened: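 Yeast wt1 strain exposed to compounds; growth inhibition measured relative to vehicle-treated controls.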

[3] = NCI Yeast Anticancer Drug Screen. Data for the rad50EPP+ strain (AID 151);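 also: 0% = growth of vehicle-treated control cultures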; conditions: S. cerevisiae rad50 mutant strain, active compounds read high
Procedure, shortened: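 Exposing the rad50EPP+ strain to each compound, growth was compared with vehicle-only cultures to give inhibition.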

[4] = NCI Yeast Anticancer Drug Screen. Data for the mgt1 strain (AID 153); conditions: S. cerevisiae mgt1 mutant growth inhibition, active compounds read high
Procedure, shortened: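 Genetically defined yeast (mgt1) treated with compound; inhibition of growth expressed against vehicle-treated controls.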

[5] = NCI Yeast Anticancer Drug Screen. Data for the rad50 strain (AID 155);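 also: 0% = growth of vehicle-only cultures of the same strain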; conditions: S. cerevisiae rad50 strain growth inhibition, active compounds read high
Procedure, shortened: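 Yeast carrying a defined DNA repair defect were exposed to test compounds, and growth was compared with vehicle-treated controls to give percent inhibition.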

[6] = NCI Yeast Anticancer Drug Screen. Data for the mec2-1 strain (AID 157); conditions: S. cerevisiae mec2-1 strain, active compounds read high
Procedure, shortened: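 Readout is yeast growth inhibition, normalised to vehicle-treated controls, in the mec2-1 strain exposed to compound.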

[7] = NCI Yeast Anticancer Drug Screen. Data for the rad14 strain (AID 159);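 also: 0% = growth of vehicle-treated control cultures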; conditions: S. cerevisiae rad14 strain growth inhibition, active compounds read high
Procedure, shortened: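 Yeast cells carrying a defined DNA-repair defect were exposed to compounds, and growth inhibition was calculated relative to vehicle-treated control cultures.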

[8] = NCI Yeast Anticancer Drug Screen. Data for the sgs1 mgt1 strain (AID 161);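 also: 0% = growth of cultures given vehicle only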; conditions: S. cerevisiae sgs1 mgt1 strain, active compounds read high
Procedure, shortened: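 Yeast cells carrying a defined DNA-repair defect were exposed to test compounds. Growth inhibition was measured relative to vehicle-treated controls.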

[9] = NCI Yeast Anticancer Drug Screen. Data for the CLN2oe strain (AID 163);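 also: 0% = growth of vehicle-only control cultures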; conditions: S. cerevisiae CLN2oe strain, active compounds read high
Procedure, shortened: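 Values reflect how much compound exposure reduced yeast growth, referenced to vehicle-exposed cells. Assay organism is a strain with a defined genetic change affecting cell-cycle control.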

[10] = NCI Yeast Anticancer Drug Screen. Data for the cln2 rad14 strain (AID 165);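 also: 0% = growth equal to vehicle treated cultures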; conditions: S. cerevisiae cln2 rad14 strain, active compounds read high
Procedure, shortened: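 Relative to vehicle controls, growth inhibition of compound-treated cln2 rad14 yeast was recorded.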

[11] = NCI Yeast Anticancer Drug Screen. Data for the bub3 strain (AID 167); conditions: S. cerevisiae bub3 mutant strain, active compounds read high
Procedure, shortened: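 Compounds were applied to a genetically altered yeast strain carrying a cell-cycle control defect. Growth inhibition was scored against vehicle-treated controls.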

[12] = NCI Yeast Anticancer Drug Screen. Data for the wt2 strain (AID 169);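 also: 0% = growth of vehicle-treated yeast cultures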; conditions: S. cerevisiae wt2 strain growth inhibition, active compounds read high
Procedure, shortened: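 Values express reduction in yeast growth under compound treatment, referenced to vehicle-treated cells.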

[13] = NCI Yeast Anticancer Drug Screen. Data for the mlh1 strain (AID 171);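 also: 0% = growth of vehicle-treated control cultures of the same strain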; conditions: S. cerevisiae mlh1 strain growth inhibition, active compounds read high
Procedure, shortened: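 Steps: expose the defined-mutant yeast strain to compound; expose a parallel culture to vehicle; measure growth; express compound effect as inhibition relative to the vehicle culture.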

[14] = NCI Yeast Anticancer Drug Screen. Data for the sgs1 strain (AID 173);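 also: 0% = growth of vehicle-only control cultures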; conditions: S. cerevisiae sgs1 mutant, active compounds read high
Procedure, shortened: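 Treat defined-mutant yeast with compound; measure growth; calculate inhibition relative to vehicle-treated cells.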

[15] = NCI Yeast Anticancer Drug Screen. Data for the mlh1 rad18 strain (AID 175); conditions: S. cerevisiae mlh1 rad18 strain growth inhibition, active compounds read high
Procedure, shortened: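 Test agents were incubated with a yeast strain of defined genotype (DNA damage repair defect). Inhibition of growth was derived by comparison with vehicle-exposed cultures.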

[16] = NCI Yeast Anticancer Drug Screen. Data for the rad18 strain (AID 177); conditions: S. cerevisiae rad18 mutant growth inhibition, active compounds read high
Procedure, shortened: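 A genetically defined yeast mutant impaired in DNA damage repair was treated with test compounds, then its growth was measured against cultures receiving vehicle alone.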

[17] = at 5.0 µM (retest, dose inferred, filed as 0.5)
[18] = at 50.0 µM (retest, dose inferred, filed as 5.0)

Measured: growth inhibition

CCCCCCCSCC1C(=O)C23C(O)C1CCC2C12COC3(O)C(O)C1C(C)(C)CCC2O (stereo unspecified)
inactive: [1]; at 1.2 µM 13% | [1]; at 3.7 µM 14% | [2]; at 1.2 µM 16% | [2]; at 3.7 µM 5% | [3]; at 1.2 µM 26% | [3]; at 3.7 µM 27% | [3]; at 11.0 µM 32% | [3]; at 33.0 µM 28% | [3]; at 100.0 µM 6% | [4]; at 1.2 µM 20% | [4]; at 3.7 µM 20% | [5]; at 1.2 µM 13% | [5]; at 3.7 µM 16% | [5]; [17] -12% | [5]; at 11.0 µM 66% | [6]; at 1.2 µM 23% | [6]; at 3.7 µM 15% | [6]; [17] 2% | [6]; at 11.0 µM 67% | [7]; at 1.2 µM -9% | [7]; at 3.7 µM 5% | [8]; [17] 28% | [9]; at 1.2 µM 19% | [9]; at 3.7 µM 6% | [10]; [17] 54% | [11]; at 1.2 µM 4% | [11]; at 3.7 µM 9% | [11]; [17] 65% | [12]; at 1.2 µM 14% | [12]; at 3.7 µM 0% | [12]; at 11.0 µM 67% | [13]; at 1.2 µM -1% | [13]; at 3.7 µM 23% | [14]; at 1.2 µM 26% | [14]; at 3.7 µM 19% | [15]; [17] 50% | [16]; at 1.2 µM -1% | [16]; at 3.7 µM 2%
active: [1]; at 11.0 µM 71% | [1]; at 33.0 µM 94% | [1]; at 100.0 µM 85% | [2]; at 11.0 µM 82% | [2]; at 33.0 µM 95% | [2]; at 100.0 µM 90% | [4]; at 11.0 µM 88% | [4]; at 33.0 µM 96% | [4]; at 100.0 µM 89% | [5]; at 33.0 µM 93% | [5]; [18] 74% | [5]; at 50.0 µM 87.5% | [5]; at 100.0 µM 81% | [6]; at 33.0 µM 94% | [6]; [18] 97% | [6]; at 50.0 µM 88.2% | [6]; at 100.0 µM 87% | [7]; at 11.0 µM 84% | [7]; at 33.0 µM 95% | [7]; at 100.0 µM 91% | [8]; [18] 95% | [8]; at 50.0 µM 87.8% | [9]; at 11.0 µM 89% | [9]; at 33.0 µM 97% | [9]; at 100.0 µM 91% | [10]; [18] 97% | [10]; at 50.0 µM 85.8% | [11]; at 11.0 µM 78% | [11]; at 33.0 µM 94% | [11]; [18] 97% | [11]; at 50.0 µM 86.2% | [11]; at 100.0 µM 90% | [12]; at 33.0 µM 95% | [12]; at 100.0 µM 93% | [13]; at 11.0 µM 93% | [13]; at 33.0 µM 95% | [13]; at 100.0 µM 91% | [14]; at 11.0 µM 89% | [14]; at 33.0 µM 95% | [14]; at 100.0 µM 84% | [15]; [18] 94% | [15]; at 50.0 µM 88.8% | [16]; at 11.0 µM 89% | [16]; at 33.0 µM 94% | [16]; at 100.0 µM 87%

O=C(NCCCCN(CCCNC(=O)C(F)(F)F)Cc1ccccc1)C(F)(F)F
inactive: [1]; at 1.2 µM 30% | [1]; at 3.7 µM 36% | [1]; at 11.0 µM 31% | [1]; at 33.0 µM 33% | [1]; at 100.0 µM 35% | [2]; at 1.2 µM 5% | [2]; at 3.7 µM 9% | [2]; at 11.0 µM 4% | [2]; at 33.0 µM 6% | [2]; at 100.0 µM -10% | [3]; at 1.2 µM 5% | [3]; at 3.7 µM -6% | [3]; at 11.0 µM 4% | [3]; at 33.0 µM -2% | [3]; at 100.0 µM -18% | [4]; at 1.2 µM 22% | [4]; at 3.7 µM 33% | [4]; at 11.0 µM 32% | [4]; at 33.0 µM 26% | [4]; at 100.0 µM 7% | [5]; at 1.2 µM 32% | [5]; at 3.7 µM 33% | [5]; [17] 39% | [5]; at 11.0 µM 40% | [5]; at 33.0 µM 33% | [5]; at 50.0 µM -5.5% | [5]; at 100.0 µM 27% | [6]; at 1.2 µM 14% | [6]; at 3.7 µM 11% | [6]; [17] 14% | [6]; at 11.0 µM 14% | [6]; at 33.0 µM 0% | [6]; at 50.0 µM -9.05% | [6]; at 100.0 µM -13% | [7]; at 1.2 µM 16% | [7]; at 3.7 µM 16% | [7]; at 11.0 µM 15% | [7]; at 33.0 µM 11% | [7]; at 100.0 µM -10% | [8]; [17] -19% | [8]; [18] -11% | [8]; at 50.0 µM -5.75% | [9]; at 1.2 µM 13% | [9]; at 3.7 µM 3% | [9]; at 11.0 µM 6% | [9]; at 33.0 µM 12% | [9]; at 100.0 µM -3% | [10]; [17] 14% | [10]; [18] 8% | [10]; at 50.0 µM 26.9% | [11]; at 1.2 µM 11% | [11]; at 3.7 µM 0% | [11]; [17] 7% | [11]; at 11.0 µM 0% | [11]; at 33.0 µM -7% | [11]; [18] 0% | [11]; at 50.0 µM -14% | [11]; at 100.0 µM 0% | [12]; at 1.2 µM -4% | [12]; at 3.7 µM -6% | [12]; at 11.0 µM 2% | [12]; at 33.0 µM -12% | [12]; at 100.0 µM -12% | [13]; at 1.2 µM 22% | [13]; at 3.7 µM 33% | [13]; at 11.0 µM 32% | [13]; at 33.0 µM 26% | [13]; at 100.0 µM 7% | [14]; at 1.2 µM 40% | [14]; at 3.7 µM 41% | [14]; at 11.0 µM 44% | [14]; at 33.0 µM 15% | [14]; at 100.0 µM 36% | [15]; [17] 19% | [15]; [18] 24% | [15]; at 50.0 µM -63% | [16]; at 1.2 µM 13% | [16]; at 3.7 µM 12% | [16]; at 11.0 µM 21% | [16]; at 33.0 µM 14% | [16]; at 100.0 µM -7%
active: [5]; [18] 90% | [6]; [18] 75%
